Hit rate of the full screen: of about 48,000 compounds, about 13,000 (27%) showed an effect of 50% or more. Some of the results follow.
These compounds were tested on Wolbachia pipientis (assay: Anti-Wolbachia Cell-Based Screen). Settings: 5 µM.
Format: functional
Set-up: scale not given: in the data most compounds retested in dose-response had high values

| SMILES | Percent Effect [%] |
| --- | --- |
| CC(C(=O)N1CCOCC1)N1CCN(Cc2nccn2C)CC1 (stereo not drawn) | 114 |
| Cn1ncc2c1CCCC2NCc1ccc(Cl)s1 (stereo not drawn) | -1.294 |
| O=C(NC[C@H]1C[C@@H]2CN(C(=O)c3ccco3)C[C@@H]2O1)c1ccsc1 | 124.8 |
| N#Cc1ccc(-c2nnc(CSCCN3CCOCC3)o2)cc1 | -12.22 |
| CC(C)CS(=O)(=O)Nc1ccc([C@H]2OCC(=O)N[C@@H]2CO)cc1 | -5.323 |
| CN(C)C(=O)c1cc2ncc(C(=O)NC3CCCC3)cc2n1C | 130.7 |
| COc1ccc(NC(=O)C(C)(C)C)cc1OCc1cccnc1 | -1.901 |
| Cc1cccc(CN2C[C@@H]3COC[C@]3(CNC(=O)C3CC3)C2)c1.O=C(O)C(F)(F)F | 102.9 |
| NC(=O)CN1CC2(CCC1=O)CCN(Cc1ccc(F)cc1Cl)CC2 | 0.9976 |
| CCc1nc2ccccc2c(=O)n1CC1(O)CCN(CC(=O)OC)CC1 | 94.95 |
| O=C(NCC1CC1)c1ccc(NC(=O)c2ccco2)cc1 | 109.6 |
| Cc1cnc(C(=O)N2CCCC(n3ccnc3C)C2)cn1 (stereo not drawn) | 4.379 |
| O=C1NC(c2ccccc2)=N[C@@]12CC[C@@H]1CN(S(=O)(=O)C3CC3)C[C@@H]12 | 2.973 |
| CCCc1nnc2sc(C3CCS(=O)(=O)CC3)nn12 | 102.2 |
| CCc1cnc(CN(C(C)=O)C2CCN(CC(=O)N3CCCC3)C2)o1 (stereo not drawn) | 113.8 |
| COCCOc1cccc(CNCC2CN(C)CCO2)c1 (stereo not drawn) | 121.8 |
| O=C(CSc1nc2c(cnn2CCO)c(=O)[nH]1)NC1CCCCC1 | 119.1 |
| CN(C)C(=O)CN1CCN(c2ccnc3c(F)ccc(F)c23)CC1 | 6.891 |
| CC(C)N1CCCn2nc(C(=O)NCCc3c[nH]cn3)cc2C1 | -16.95 |
| CN(C(=O)COc1ccc(F)cc1)[C@@H]1CC[C@@H](n2ccnc2)[C@@H]1O | 128.1 |
| Cn1ccc(CS(=O)(=O)Cc2ccccc2)cc1=O | -1.625 |
| Cc1ccc(C)c(-n2cc(CN3CC[C@@H](O)C3)c(-c3ccccc3)n2)c1 | 7.715 |
| O=C(c1scc2c1OCCO2)N1CCN(Cc2cccc(F)c2)CC1 | -25.63 |
| CCSc1cc(C(=O)NCc2ccccc2O)ccn1 | -4.116 |
| COCc1cc(N2CCOCC2)n2nccc2n1 | 9.055 |
| COCCNc1ccccc1CNC(=O)NCc1nc(C)c(C)s1 | -3.267 |

| SMILES | Percent Effect [%] |
| --- | --- |
| CN(Cc1ncnn1C)C(=O)CCCn1ccc2cc(Cl)ccc21 | 8.375 |
| COc1cccc(OCC2CCCN(C(=O)CCc3cc(O)no3)C2)c1 (stereo not drawn) | -4.281 |
| CC(NC1(CNC(=O)OC(C)(C)C)CCOCC1)c1ccccc1 (stereo not drawn) | 3.949 |
| Cc1cccc(CN2CCc3ncnc(C4CC4)c3CC2)n1.O=C(O)C(F)(F)F | 113.1 |
| O=C(NCCOc1ccc(F)c(F)c1)NCc1cccc(CO)c1 | -4.638 |
| O=C(c1cn(CCN2CCCCC2)nn1)N1CCSCC1 | 10.37 |
| CCn1nc(C(C)C)cc1C(=O)NCCCOC | -18.28 |
| Cc1cc(C(F)(F)F)nn1CCNC(=O)C(C)n1ccnc1C(C)C (stereo not drawn) | 0.9025 |
| COc1ccnc(N2Cc3cnc(C(C)(C)C)nc3C2)n1 | -13.37 |
| Cn1ccnc1CN1CCN(CCOc2ccccc2C#N)CC1 | -0.4037 |
| Cc1cc(NC(=O)N(C)C2CCN(c3ccccc3F)C2=O)n(C)n1 (stereo not drawn) | -7.553 |
| O=C(NS(=O)(=O)c1ccc2c(c1)CCC2)C1COCCO1 (stereo not drawn) | -6.627 |
| CCOCC(=O)N1Cc2nccn2CC(CN(C)C)C1 (stereo not drawn) | 110.3 |
| CCCS(=O)(=O)NCc1cccnc1Oc1ccc(C)nc1 | -8.382 |
| CS(=O)(=O)NCc1cc2n(n1)CCCN(Cc1nc3ccccc3[nH]1)C2 | 2.68 |
| Cc1ccc(CN2C[C@H]3C[C@H](C(=O)NCc4cccnc4)[C@@H](C2)O3)o1 | -11.22 |
| Cc1nc(C(NC(=O)C2CCCC2)c2ccccc2F)no1 (stereo not drawn) | -17.79 |
| Cc1cc(C)n(-c2nc(C(=O)NCCN3CCC(C)CC3)cs2)n1 | 74.92 |
| CC(C)N(CC(N)=O)Cc1csc(Cc2ccccc2)n1 | -4.617 |
| Cc1ccc(CN2CCc3ncnc(OC(C)C)c3CC2)s1.O=C(O)C(F)(F)F | -2.547 |
| Cc1cc(N(C)C)nc(N2CCCC2c2ccccn2)n1 (stereo not drawn) | 92.86 |
| O=S(=O)(C1CC1)N1CCn2c(Cn3cncn3)cnc2C1 | 13.19 |
| Cc1nc(N(C)C)ncc1C(=O)N(Cc1ccncc1)CC1CCCO1 (stereo not drawn) | -9.755 |
| CNC(=O)CSc1cnn(CC(=O)Nc2cccc(Cl)c2C)c(=O)c1Cl | -42.51 |
| Cc1nccn1C1CCCN(C(=O)c2cc(O)nc3ccccc23)C1 (stereo not drawn) | -15.61 |
| COCC1CN(S(=O)(=O)Cc2ccc(C)cc2)Cc2c1cnn2C.O=C(O)C(F)(F)F (stereo not drawn) | -11.46 |

| SMILES | Percent Effect [%] |
| --- | --- |
| COc1cccc(N2CCC(CNc3cc(C)nc4ncnn34)C2)c1 (stereo not drawn) | -5.133 |
| O=C(CSc1nc2c(cnn2CCO)c(=O)[nH]1)N1CCCCCC1 | -26.62 |
| Cc1ccc(CNc2ccccc2-n2ccc(C)n2)nc1 | -1.934 |
| CC(O)CN1CCN(C(=O)CN(C)c2ccc(Cl)cn2)CC1 (stereo not drawn) | -12.66 |
| CCc1nncn1CCNC(=O)Nc1ccc(OC)c(C)c1 | -6.777 |
| Cc1csc(C(C)(C)NCC(=O)N(C)Cc2ccc(C)o2)n1 | 102.3 |
| CC(C)=CCCC1(C)C=Cc2c(cc(C)n(CCC(=O)O)c2=O)O1 (stereo not drawn) | 110.1 |
| COc1ncccc1C1CC(=O)NCc2nc3sccn3c21 (stereo not drawn) | -19.07 |
| CN(C)S(=O)(=O)N1CC[C@@H]2CN(Cc3cnn(C)c3)C[C@@H]2C1 | -2.262 |
| Cc1nncn1CCNC(=O)C1SCCc2sccc21 (stereo not drawn) | 0.3971 |
| CC(C(=O)Nc1ccnn1C(C)C)N1CCCN(c2nccs2)CC1 (stereo not drawn) | 10.48 |
| c1ccc(CN2CCC(NCCSc3cnn[nH]3)CC2)cc1 | -22.28 |
| O=C(Cc1cccc2cccnc12)N1CCCN(c2cccnn2)CC1 | -1.609 |
| CCc1nc(CCNS(=O)(=O)c2cccc(C(=O)N(C)CC)c2)cs1 | 4.281 |
| CCN(CC)[C@H]1C[C@@H](Cc2cc(CO)on2)C1(C)C | -1.281 |
| O=C(NC1CCCN(c2ccccc2Cl)C1)c1ccc(=O)[nH]n1 (stereo not drawn) | 90.33 |
| O=C(CCCOCc1ccccc1)N1CCCC1c1ccccn1 (stereo not drawn) | -5.136 |
| CN(Cc1cccnc1)[C@@H]1CN(c2ncc(F)cn2)[C@@H]2CCCO[C@H]12 | 115.7 |
| CC(C)(C)C(=O)N1CCN(C(=O)Nc2cnn(CC(F)F)c2)CC1 | 14.61 |
| Cc1ccc(-c2nnc(CN3CCNC(=O)C3)o2)cc1 | -29.77 |
| Cc1nn(C)c(C)c1C1CCCN1C(=O)CCCc1ccccn1 (stereo not drawn) | 91.34 |
| O=C(c1ccco1)N1CCCC2(C1)CN(c1nncs1)CCO2 (stereo not drawn) | 86.33 |
| Cc1noc([C@]23COC[C@H]2CN(S(C)(=O)=O)C3)n1 | 1.796 |
| O=C(O)c1ccc(S(=O)(=O)Nc2ccccc2F)c(F)c1 | -2.05 |
| CN(CCCN1CCCC1)[C@@H]1c2ccccc2C2(CCNCC2)[C@H]1O | 1.656 |
| COc1ccc(CC(=O)N2CC[C@@]3(O)CCNC[C@H]3C2)c(OC)c1 | -12.62 |

| SMILES | Percent Effect [%] |
| --- | --- |
| COc1ccc(Cl)cc1NCC(=O)N(Cc1cccnc1)C1CC1 | 0.4709 |
| O=c1[nH]nc(CNc2ncc(Br)cn2)[nH]1 | 1.625 |
| Cc1nc(NC2CCN(S(=O)(=O)c3ccccc3)CC2)[nH]c(=O)c1C | 93.81 |
| Cn1cc(CNC[C@H]2Cn3ccnc3CO2)c2ccccc21 | -9.127 |
| CNC(C(=O)OC)c1cc(F)ccc1F.Cl (stereo not drawn) | 100.3 |
| CCOC(=O)c1coc(N2CCN(Cc3ccc(C)cc3)C(=O)C2)n1 | -18.23 |
| COC(=O)c1ccc(NC(C)c2ccc3c(c2)NC(=O)CO3)nn1 (stereo not drawn) | 109.1 |
| c1ccc2nc(NCC3(N4CCOCC4)CCSC3)cnc2c1 (stereo not drawn) | -14.05 |
| O=C(CCn1ccc2ccc(F)cc21)/N=c1\[nH]nc(C2CCCO2)s1 (stereo not drawn) | 105.1 |
| Cl.NCc1ccc(OC(F)F)cc1OC(F)F | -11.87 |
| CCC(C)(C)NC(=O)CSCc1ccc(S(=O)(=O)N(C)C)o1 | 5.588 |
| COc1cc(NCC(c2ccccn2)N2CCOCC2)ncn1 (stereo not drawn) | -14.18 |
| O=C(C1CCCCC1)N1CCCC2(CCN(c3cnccn3)CC2)C1.O=C(O)C(F)(F)F | 1.174 |
| CC(C)c1nc(CN(C)C(=O)c2cn3ccsc3n2)cs1 | 97.44 |
| CCCn1cnnc1CNC1CCSC1 (stereo not drawn) | 5.781 |
| CCn1nc(C)c2ccn(CC(=O)NCC3CCCO3)c(=O)c21 (stereo not drawn) | 132.9 |
| C=C(C)COc1ccccc1NC(=O)NC1CCOCC1 | -8.907 |
| CC1c2cccn2CCN1S(=O)(=O)N1CCCCCC1 (stereo not drawn) | -11.34 |
| CCN(Cc1nc(COC)no1)Cc1cccnc1NC | -1.287 |
| Cc1cs/c(=N\C(=O)c2c3c(nc4onc(C)c24)CCC3)[nH]1 | 113 |
| CNc1ccnc(N2CC[C@@](O)(C3CCOCC3)[C@H](C)C2)n1 | 0.6002 |
| OCC1(CC2CC2)CCCN(Cc2cnc(N3CCOCC3)nc2)C1 (stereo not drawn) | 1.203 |
| CN(CCc1ncnn1C1Cc2ccccc2C1)C1CCS(=O)(=O)C1 (stereo not drawn) | 86.57 |
| CCN1CCCC(NC(=O)c2ccc(C)[nH]c2=O)C1 (stereo not drawn) | 104.5 |
| Brc1cc(CNCc2nnc3n2CCC3)cs1.Cl | -5.919 |

From ChEMBL document CHEMBL3988442, “University of Dundee, Small-Polar-MMV Screening Library” (2021)
